The source of these data is PubChem BioAssay.

Calls of active or inactive are those of the source.

One experiment addresses Albumin (Bos taurus) (UniProt P02769). The experiment is described as follows: bovine serum albumin binders on microarray, profiling panel, artefact control for SMM control protein annotation, biochemical, small-molecule microarray, Alexa647 label, 635/667 nm fluorescence (AID 1118).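 Note: score merges 667 nm emission intensity and signal-to-noise per printed compound spot.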 The note with it: BSA-A647 binding, fluorescence 635 nm, higher = more signal.
Experiment [1] can be described thus: small-molecule microarray binders of probe aXIP, primary screen, biochemical, NeuroSMM set, 635/667 nm fluorescence (AID 1119).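 Note: probe is the protein aXip251-270 applied at 1 µg/mL to compound-printed slides; binding of probe to printed compounds measured as 667 nm fluorescence plus signal to noise.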 The note with it: higher = more signal, called active from +8 up or from −8 down.
Experiment [2] is described as follows: small-molecule binders of probe aNOTCH3, primary screen, biochemical, small-molecule microarray, 635/667 nm fluorescence (AID 1120).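 Note: probe is a biotin-tagged antibody raised against NOTCH3 rather than NOTCH3 protein; score merges spot fluorescence near 667 nm with spot signal to noise.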 Conditions: higher = more signal.
Experiment [3] can be described thus: small-molecule binders of probe aNOTCH2, primary screen, biochemical, small-molecule microarray, 635/667 nm fluorescence (AID 1121).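 Note: score merges feature fluorescence read at 667 nm with its signal to noise.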 Conditions: higher = more signal.
In experiment [4] the target is Carbonic anhydrase 2 (Homo sapiens) (UniProt P00918). The experiment is described as follows: CAII small-molecule binders, profiling panel, biochemical, small-molecule microarray, Alexa647-labelled CAII (AID 1122). Conditions: CAII-A647 binding fluorescence, higher = more signal.
The nature of experiment [5]: COS7 lysate on small-molecule microarray, probe aHis, 635 nm (AID 1123).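 Note: z-score combines 667nm fluorescence intensity with signal-to-noise per printed compound spot.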 The note with it: COS7 cell lysate, fluorescence, higher = more signal.
Experiment [6] is described as follows: compound binding in COS7 lysate, probe aLAP1, primary screen, cell lysate, small-molecule microarray (AID 1124).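 Note: lysate comes from COS7 cells expressing LAP1 and is applied at 0.3 µg/mL; score merges spot fluorescence near 667 nm with signal-to-noise over triplicate slides.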 Conditions: probe aLAP1, fluorescence, higher = more signal.
The next experiment deals with Sam68 (KHDRBS1). The experiment in a line: Sam68 small-molecule binders, primary screen, biochemical, small-molecule microarray, 635 nm fluorescence (AID 1125).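 Note: score merges 667 nm channel intensity with signal to noise over triplicate slides.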 The note with it: small-molecule microarray binding, higher = more signal.
The subject of experiment [7] is Chordin-like protein 2 (CHRDL2). The experiment is described as follows: CHRDL2 small-molecule binders, primary screen, biochemical, small-molecule microarray, 635 nm fluorescence (AID 1126).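 Note: printed compound slides probed with Chrdl2 protein at 4 µg/mL for 1 h at 4 C; score merges 667 nm emission intensity with signal to noise over three replicate slides.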 Conditions: small-molecule microarray binding, fluorescence 635 nm; higher = more signal.
For experiment [8], the target named is Concanavalin-A (Canavalia ensiformis) (UniProt P02866). The experiment is described as follows: ConA small-molecule binders, primary screen, artefact control for SMM control protein annotation, biochemical, small-molecule microarray, Alexa647 label, 635 nm (AID 1127).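 Note: z combines 667 nm emission intensity with signal-to-noise across three replicate slides.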 Conditions: ConA-A647 binding fluorescence, higher = more signal.
Chain of Concanavalin-A (Canavalia ensiformis) (P02866 whole entry, looked up): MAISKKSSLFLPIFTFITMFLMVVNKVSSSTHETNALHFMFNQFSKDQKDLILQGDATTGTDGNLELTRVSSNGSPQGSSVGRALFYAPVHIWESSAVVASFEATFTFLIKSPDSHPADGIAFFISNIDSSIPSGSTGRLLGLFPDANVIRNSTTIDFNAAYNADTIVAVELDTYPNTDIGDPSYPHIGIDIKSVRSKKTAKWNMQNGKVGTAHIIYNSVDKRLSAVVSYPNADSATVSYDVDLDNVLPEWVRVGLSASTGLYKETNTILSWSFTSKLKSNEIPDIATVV
The nature of experiment [9]: anti-His antibody binders, primary screen, artefact control for SMM control protein annotation, biochemical, small-molecule microarray, 635 nm fluorescence (AID 1128).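 Note: score merges feature fluorescence with signal-to-noise for each printed compound spot.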 Conditions: anti-His Alexa647 antibody binding, higher = more signal.
For experiment [10], the system named is Human papillomavirus type 1a E7 protein (residues 1-88). The experiment is described as follows: HPV1a E7 small-molecule binders, primary screen, biochemical, small-molecule microarray, residues 1-88, 635 nm (AID 1129). The note with it: small-molecule microarray binding, fluorescence 635 nm; higher = more signal.
The target in experiment [11] is Focal adhesion kinase 1 (Homo sapiens) (UniProt Q05397). The experiment is described as follows: small-molecule microarray binders of FAK, primary screen, biochemical, 635/667 nm fluorescence, BSA, DTT (AID 1130).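 Note: composite of spot emission at 667 nm and signal to noise over triplicate slides.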 The note with it: PTK2 binding, 635 nm fluorescence, higher = more signal.
Chain of Focal adhesion kinase 1 (Homo sapiens) (Q05397 whole entry, looked up): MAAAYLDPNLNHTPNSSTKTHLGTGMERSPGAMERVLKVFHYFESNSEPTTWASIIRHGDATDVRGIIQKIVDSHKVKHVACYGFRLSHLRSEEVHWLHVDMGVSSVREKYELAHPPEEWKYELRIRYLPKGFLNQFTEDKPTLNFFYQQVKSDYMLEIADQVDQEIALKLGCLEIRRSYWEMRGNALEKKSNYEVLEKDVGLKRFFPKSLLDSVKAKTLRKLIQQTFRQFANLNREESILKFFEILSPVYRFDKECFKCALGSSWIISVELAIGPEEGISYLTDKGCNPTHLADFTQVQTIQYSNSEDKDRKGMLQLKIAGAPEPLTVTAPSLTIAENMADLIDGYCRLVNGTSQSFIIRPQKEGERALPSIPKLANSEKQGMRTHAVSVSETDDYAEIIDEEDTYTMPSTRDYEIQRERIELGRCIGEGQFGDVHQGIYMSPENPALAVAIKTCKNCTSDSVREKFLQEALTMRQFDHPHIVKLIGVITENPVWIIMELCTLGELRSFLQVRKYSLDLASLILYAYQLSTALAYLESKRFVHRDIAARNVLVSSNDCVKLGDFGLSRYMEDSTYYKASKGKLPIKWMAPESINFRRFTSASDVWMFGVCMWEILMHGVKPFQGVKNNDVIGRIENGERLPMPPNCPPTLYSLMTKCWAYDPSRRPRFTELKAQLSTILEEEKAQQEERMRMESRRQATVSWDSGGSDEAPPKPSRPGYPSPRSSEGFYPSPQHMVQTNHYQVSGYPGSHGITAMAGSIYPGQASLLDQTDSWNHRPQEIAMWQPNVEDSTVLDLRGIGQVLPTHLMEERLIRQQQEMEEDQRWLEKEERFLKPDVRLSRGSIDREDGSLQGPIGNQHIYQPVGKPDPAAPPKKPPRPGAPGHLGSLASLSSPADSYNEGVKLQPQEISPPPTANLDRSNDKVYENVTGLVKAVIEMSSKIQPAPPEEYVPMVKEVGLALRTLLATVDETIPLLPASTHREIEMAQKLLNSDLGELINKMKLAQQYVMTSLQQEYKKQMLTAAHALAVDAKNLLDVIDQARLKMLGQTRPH
The subject of experiment [12] is Fibrinogen (Alexa647-labelled). The experiment in a line: fibrinogen binders on compound microarrays, profiling panel, artefact control for SMM control-protein annotation, biochemical, small-molecule microarray, 635/667 nm fluorescence (AID 1131).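 Note: z-score merges 667 nm fluorescence with per-spot signal-to-noise over triplicate slides.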 The note with it: fibrinogen-A647 binding fluorescence, higher = more signal.
In experiment [13] the target is Follistatin (Homo sapiens) (UniProt P19883). The experiment is described as follows: follistatin binders on small-molecule microarrays, primary screen, biochemical, small-molecule microarray, 635/667 nm fluorescence (AID 1132). The note with it: FST binding, 635 nm fluorescence, higher = more signal.
Chain of Follistatin (Homo sapiens) (P19883 whole entry, looked up): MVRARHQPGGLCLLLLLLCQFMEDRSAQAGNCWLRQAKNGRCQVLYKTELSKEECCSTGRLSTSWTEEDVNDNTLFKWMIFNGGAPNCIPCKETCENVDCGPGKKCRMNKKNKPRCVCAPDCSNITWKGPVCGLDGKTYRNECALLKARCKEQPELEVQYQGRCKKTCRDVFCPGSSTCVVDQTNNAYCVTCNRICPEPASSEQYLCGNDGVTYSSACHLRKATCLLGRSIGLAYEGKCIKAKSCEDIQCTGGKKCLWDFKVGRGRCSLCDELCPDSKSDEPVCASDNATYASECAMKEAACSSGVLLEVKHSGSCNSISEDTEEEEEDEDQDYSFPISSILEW
In experiment [14] the target is Fibroblast growth factor 2 (Homo sapiens) (UniProt P09038). The experiment in a line: FGF2 binders on small-molecule microarrays, primary screen, biochemical, small-molecule microarray, 635/667 nm fluorescence (AID 1133). The note with it: small-molecule microarray binding, FGF2, fluorescence 635/667; higher = more signal.
Chain of Fibroblast growth factor 2 (Homo sapiens) (P09038 whole entry, looked up): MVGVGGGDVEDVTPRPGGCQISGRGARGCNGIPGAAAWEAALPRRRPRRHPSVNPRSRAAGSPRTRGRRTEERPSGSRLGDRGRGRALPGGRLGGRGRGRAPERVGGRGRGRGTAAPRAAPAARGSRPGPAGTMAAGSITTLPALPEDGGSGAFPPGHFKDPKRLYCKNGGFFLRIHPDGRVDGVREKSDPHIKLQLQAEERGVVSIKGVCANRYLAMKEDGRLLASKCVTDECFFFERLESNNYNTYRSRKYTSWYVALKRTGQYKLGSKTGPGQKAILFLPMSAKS
A short description of experiment [15]: mitochondrial membrane potential change in A549 cells, profiling panel, cell-based, JC-1 fluorescence, basal, 24 h, 100 nL (AID 1138).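 Note: A549 lung adenocarcinoma cells under basal conditions with no added stimulus; test concentration not given here.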 The note with it: higher = more signal.
The next experiment relates to Lefty1. The experiment is described as follows: Lefty1 binders on small-molecule microarrays, primary screen, biochemical, small-molecule microarray, 635/667 nm fluorescence (AID 1139). Conditions: small-molecule microarray binding, fluorescence 635/667; higher = more signal.
Experiment [16] relates to wheat germ agglutinin (Triticum aestivum), Alexa647-labelled. The experiment in a line: wheat germ agglutinin binders on compound microarrays, profiling panel, artefact control for SMM control-protein annotation, biochemical, small-molecule microarray, 635/667 nm fluorescence (AID 1140).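 Note: score merges 667 nm feature emission with signal to noise over triplicate slides.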 Conditions: WGA-A647 binding, 635 nm fluorescence, higher = more signal.
The target of experiment [17] is Luciferin 4-monooxygenase (Photinus pyralis) (UniProt P08659). The experiment is described as follows: firefly luciferase enzyme inhibitors, primary screen, biochemical, luminescence, purified enzyme, 2006 set (AID 1141).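 Note: cell-free assay with purified firefly luciferase at 100 ng per well in PBS; test concentration not given here.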 The note with it: SteadyGlo luminescence, 30 min, higher = more signal, called active from +8 up or from −8 down.
Chain of Luciferin 4-monooxygenase (Photinus pyralis) (P08659 whole entry, looked up): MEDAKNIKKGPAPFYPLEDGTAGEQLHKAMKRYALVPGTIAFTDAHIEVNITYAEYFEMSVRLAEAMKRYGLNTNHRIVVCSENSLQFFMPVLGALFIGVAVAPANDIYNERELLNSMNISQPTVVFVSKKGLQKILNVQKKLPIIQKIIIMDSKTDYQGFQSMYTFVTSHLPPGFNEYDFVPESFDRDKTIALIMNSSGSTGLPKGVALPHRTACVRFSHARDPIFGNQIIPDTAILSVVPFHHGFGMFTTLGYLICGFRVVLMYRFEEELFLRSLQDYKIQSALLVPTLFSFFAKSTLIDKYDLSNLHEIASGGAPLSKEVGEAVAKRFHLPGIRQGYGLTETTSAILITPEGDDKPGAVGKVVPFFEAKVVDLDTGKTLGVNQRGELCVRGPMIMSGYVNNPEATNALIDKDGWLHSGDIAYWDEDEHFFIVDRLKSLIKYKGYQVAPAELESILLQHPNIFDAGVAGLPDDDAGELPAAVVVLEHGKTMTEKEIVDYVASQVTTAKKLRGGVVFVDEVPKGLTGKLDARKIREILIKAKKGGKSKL

Chain of Albumin (Bos taurus) (P02769 whole entry, looked up): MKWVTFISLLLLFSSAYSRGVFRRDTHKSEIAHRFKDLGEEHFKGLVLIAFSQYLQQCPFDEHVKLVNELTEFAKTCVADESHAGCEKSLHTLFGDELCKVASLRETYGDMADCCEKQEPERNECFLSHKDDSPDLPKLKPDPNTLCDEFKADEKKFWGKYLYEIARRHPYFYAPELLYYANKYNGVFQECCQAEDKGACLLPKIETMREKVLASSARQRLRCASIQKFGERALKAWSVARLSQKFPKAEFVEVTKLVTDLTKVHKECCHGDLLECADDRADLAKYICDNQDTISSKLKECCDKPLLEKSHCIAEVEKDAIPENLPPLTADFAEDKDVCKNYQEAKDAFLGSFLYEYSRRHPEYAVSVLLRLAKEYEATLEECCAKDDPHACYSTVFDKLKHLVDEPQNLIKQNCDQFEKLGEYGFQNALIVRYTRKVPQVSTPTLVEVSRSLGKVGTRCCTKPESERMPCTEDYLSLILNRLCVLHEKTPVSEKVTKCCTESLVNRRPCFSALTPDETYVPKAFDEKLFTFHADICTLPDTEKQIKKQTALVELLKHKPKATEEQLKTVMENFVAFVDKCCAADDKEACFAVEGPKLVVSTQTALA

As for `CC(C)C[C@@H]1NC(=O)[C@@H]2C[C@H](C(=O)O)[C@H](c3cccc(OCCO)c3)N2C1=O`, the composite z-score with Albumin (Bos taurus) is -0.494; in [2], -0.204; in experiment [3], -0.164; in [4] it was 0.673; in experiment [5] it was 1.78; in [6], 0.283. Moreover, the composite z-score was -0.0754 in the experiment on Sam68 (KHDRBS1); 0.707 in [7]; 0.684 in [8]; 2.29 in experiment [9]; -0.312 in experiment [10]; -0.176 in [11]. Besides, the composite z-score was -0.0031 in [12]; 0.495 in experiment [13]; 0.89 in experiment [14]; -0.375 in the experiment with Lefty1; 0.275 in [16]. Moreover, in experiment [1], the composite Z-score is -0.303 (inactive). The z-score in experiment [15] was -0.0906; in experiment [17], -0.291 (inactive).

For the molecule `CCC(CC)C(O)C1C=CC2C(=O)NC(=O)C2N1Nc1ccc(Cl)cc1Cl` (stereo not given), the composite z-score worked out at 0.869 with Albumin (Bos taurus); 0.237 in experiment [2]; 0.0333 in [3]; 0.654 in experiment [4]; 2.18 in experiment [5]; 1.02 in experiment [6]. Also, the composite z-score was 0.887 in the experiment on Sam68 (KHDRBS1); -0.381 in experiment [7]; 1.06 in experiment [8]; 1.66 in experiment [9]; 1.18 in experiment [10]; 0.383 in experiment [11]. Besides, the composite z-score in experiment [12] is 0.952; in experiment [13], 1.14; in [14], -0.0832; in the experiment with Lefty1, 0.359; in experiment [16], 0.788. The composite Z-score in experiment [1] was 0.818 (inactive). In addition, the z-score in [15] was -0.00434; in experiment [17], -0.533 (inactive).

For `O[C@@H](Cc1ccccc1)[C@H]1C2C=CCCC=C2CN1Cc1cccc(Cl)c1` (stereo not given in full), the composite z-score in the experiment with Albumin (Bos taurus) amounted to 0.478; in experiment [2], 0.361; in experiment [3] it was 0.0018; in experiment [4], 0.385; in experiment [5], 0.822; in experiment [6] it was 0.536. Further, the composite z-score in the experiment on Sam68 (KHDRBS1) stood at 1.31; in experiment [7] it was 0.595; in experiment [8], 0.609; in [9] it was 1.21; in [10] it was 1.14; in experiment [11], 0.184. In addition, the composite z-score was found to be 0.675 in experiment [12]; 1.24 in experiment [13]; 0.688 in experiment [14]; 1.41 in the experiment with Lefty1; 0.593 in experiment [16]. Also, the composite Z-score in [1] is 0.0338 (inactive). Moreover, the results for the z-score in [15] and in experiment [17] were 0.182 and -1.89 (inactive), respectively.

On to `C=C(COC)C(=O)CC[C@@H](OC(C)=O)c1ccc(CO)o1`, for which the composite z-score with Albumin (Bos taurus) is -0.0861; in experiment [2], -0.0311; in [3], 0.169; in experiment [4], 0.662; in experiment [5] it was -0.137; in experiment [6] it was -0.311. Also, the composite z-score in the experiment on Sam68 (KHDRBS1) was 0.298; in experiment [7] it was 1.13; in experiment [8], 0.0796; in [9] it was -0.555; in experiment [10], -0.724; in experiment [11], -0.285. In addition, the composite z-score came out at 0.966 in experiment [12]; 1.33 in experiment [13]; 1.32 in experiment [14]; 1.73 in the experiment on Lefty1; 0.397 in [16]. Further, the composite Z-score in experiment [1] was 0.365 (inactive). Besides, the z-score in [15] is -0.57; in [17] it was -1.15 (inactive).

Regarding `CN(C)CCCCCCNC(=O)[C@@H]1C[C@@H]2C(=O)N[C@@H](Cc3ccccc3)C(=O)N2[C@@H]1c1ccc(O)cc1`, the composite z-score is -0.0568 with Albumin (Bos taurus); 0.299 in [2]; -0.0276 in experiment [3]; 0.425 in [4]; 1.58 in experiment [5]; -0.453 in experiment [6]. Further, the composite z-score was 1.31 in the experiment on Sam68 (KHDRBS1); 1.41 in experiment [7]; 1.21 in [8]; 2.45 in [9]; 1.23 in experiment [10]; 0.303 in [11]. The composite z-score stood at 0.493 in experiment [12]; 1.44 in experiment [13]; 1.63 in experiment [14]; 1.67 in the experiment with Lefty1; 0.715 in experiment [16]. Further, in experiment [1], the composite Z-score is 0.675 (inactive). For the same molecule, the figures for the z-score in experiment [15] and in [17] were -1.06 and 0.205 (inactive), respectively.
